{
  "source": "the supplement of paper PMC10849652",
  "note": "The full data set covers some 7,900 targets. This sample favours those with a hit. About 0.6% of all pairs of compound and target were hits. Unmarked numbers belong to inactive results.",
  "data": [
    {"compound": "C1=CC(=CC=C1C2=NC3=C(N2)C=C(C=C3)C(=O)N)OC4=CC=C(C=C4)Cl", "assay": "log2 fold change, soluble protein after heating vs DMSO (PISA); higher = thermal stabilisation; K562 cells, 10 uM, 30 min; active = over 0.2 and 3.5 SD of the protein, either way, in both replicates (recomputed)", "how_it_was_run": "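K562 cells at 2×10^6 cells/mL were treated with 10 μM compound for 30 min. Aliquots were heated for 3 min across 48°C-58°C, pooled, and extracted in PBS with 0.5% NP-40 at 4°C; soluble protein was the supernatant after 21,000xg for 90 min. Soluble protein was quantified by TMTpro 16plex LC-MS/MS with channel sums equalised, and reported as log2 fold change in thermal stability against DMSO controls, with values from duplicates.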", "values": [
      {"target": "SPPL2B (UniProt Q8TCT7)", "log2 fold change": 0.044},
      {"target": "STK4 (UniProt Q13043)", "log2 fold change": 0.003},
      {"target": "SMG1 (UniProt Q96Q15)", "log2 fold change": -0.012},
      {"target": "STK38L (UniProt Q9Y2H1)", "sequence (Q9Y2H1 whole entry, looked up)": "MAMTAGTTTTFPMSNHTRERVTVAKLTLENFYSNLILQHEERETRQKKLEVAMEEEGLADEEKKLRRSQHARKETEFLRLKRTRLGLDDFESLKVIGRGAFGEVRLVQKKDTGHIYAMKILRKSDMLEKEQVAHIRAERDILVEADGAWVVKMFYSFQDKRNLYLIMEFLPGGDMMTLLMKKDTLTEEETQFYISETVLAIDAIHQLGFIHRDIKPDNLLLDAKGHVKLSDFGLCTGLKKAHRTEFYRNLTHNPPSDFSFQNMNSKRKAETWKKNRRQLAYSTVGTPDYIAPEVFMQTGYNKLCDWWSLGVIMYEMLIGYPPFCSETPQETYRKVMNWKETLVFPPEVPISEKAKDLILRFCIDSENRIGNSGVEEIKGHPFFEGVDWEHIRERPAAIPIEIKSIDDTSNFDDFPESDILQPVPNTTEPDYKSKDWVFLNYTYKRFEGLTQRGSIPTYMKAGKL", "log2 fold change": 0.031},
      {"target": "TGFBRAP1 (UniProt Q8WUH2)", "sequence (Q8WUH2 whole entry, looked up)": "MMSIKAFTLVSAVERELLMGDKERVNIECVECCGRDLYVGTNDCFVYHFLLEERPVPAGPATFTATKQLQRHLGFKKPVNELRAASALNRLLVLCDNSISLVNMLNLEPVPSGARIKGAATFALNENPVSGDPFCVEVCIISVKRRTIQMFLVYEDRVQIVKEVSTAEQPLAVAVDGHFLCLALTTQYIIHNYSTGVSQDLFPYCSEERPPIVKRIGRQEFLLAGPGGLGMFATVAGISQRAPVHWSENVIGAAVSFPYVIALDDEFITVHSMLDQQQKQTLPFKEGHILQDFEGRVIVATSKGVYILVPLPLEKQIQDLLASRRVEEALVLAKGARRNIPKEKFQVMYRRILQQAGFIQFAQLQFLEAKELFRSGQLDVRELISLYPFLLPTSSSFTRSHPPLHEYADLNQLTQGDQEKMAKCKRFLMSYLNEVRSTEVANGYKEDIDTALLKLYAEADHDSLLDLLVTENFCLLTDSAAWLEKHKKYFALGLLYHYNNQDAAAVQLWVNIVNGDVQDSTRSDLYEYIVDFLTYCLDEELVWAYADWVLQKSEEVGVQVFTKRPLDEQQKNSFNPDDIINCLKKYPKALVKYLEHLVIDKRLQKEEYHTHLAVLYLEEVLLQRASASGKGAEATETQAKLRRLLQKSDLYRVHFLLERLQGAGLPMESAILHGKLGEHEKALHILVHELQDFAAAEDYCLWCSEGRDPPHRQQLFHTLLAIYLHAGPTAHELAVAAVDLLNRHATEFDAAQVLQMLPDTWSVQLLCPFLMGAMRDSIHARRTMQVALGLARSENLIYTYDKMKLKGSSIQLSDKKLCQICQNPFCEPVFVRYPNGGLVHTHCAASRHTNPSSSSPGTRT", "log2 fold change": -0.119},
      {"target": "SLC9A6 isoform 2 (UniProt Q92581)", "sequence (Q92581 whole entry, looked up)": "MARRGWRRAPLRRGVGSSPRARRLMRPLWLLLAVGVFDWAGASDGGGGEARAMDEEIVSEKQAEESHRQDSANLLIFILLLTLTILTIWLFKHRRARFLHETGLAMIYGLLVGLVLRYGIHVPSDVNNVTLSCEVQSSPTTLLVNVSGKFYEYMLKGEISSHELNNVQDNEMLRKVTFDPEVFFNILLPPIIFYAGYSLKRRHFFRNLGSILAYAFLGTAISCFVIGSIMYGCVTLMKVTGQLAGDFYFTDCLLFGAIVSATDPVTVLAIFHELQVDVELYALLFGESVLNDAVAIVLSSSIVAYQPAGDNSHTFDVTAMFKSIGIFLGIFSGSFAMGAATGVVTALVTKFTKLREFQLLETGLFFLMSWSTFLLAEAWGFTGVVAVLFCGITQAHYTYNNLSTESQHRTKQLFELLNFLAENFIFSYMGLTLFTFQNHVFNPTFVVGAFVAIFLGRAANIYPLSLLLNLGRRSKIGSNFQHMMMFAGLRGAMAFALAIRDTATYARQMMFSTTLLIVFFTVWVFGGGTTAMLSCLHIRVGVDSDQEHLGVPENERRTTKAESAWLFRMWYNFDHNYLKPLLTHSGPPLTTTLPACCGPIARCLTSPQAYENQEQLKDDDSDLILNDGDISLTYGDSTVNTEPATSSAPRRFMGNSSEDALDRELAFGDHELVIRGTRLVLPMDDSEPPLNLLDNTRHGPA", "log2 fold change": 0.026},
      {"target": "SLC35A1 (UniProt P78382)", "sequence (P78382 whole entry, looked up)": "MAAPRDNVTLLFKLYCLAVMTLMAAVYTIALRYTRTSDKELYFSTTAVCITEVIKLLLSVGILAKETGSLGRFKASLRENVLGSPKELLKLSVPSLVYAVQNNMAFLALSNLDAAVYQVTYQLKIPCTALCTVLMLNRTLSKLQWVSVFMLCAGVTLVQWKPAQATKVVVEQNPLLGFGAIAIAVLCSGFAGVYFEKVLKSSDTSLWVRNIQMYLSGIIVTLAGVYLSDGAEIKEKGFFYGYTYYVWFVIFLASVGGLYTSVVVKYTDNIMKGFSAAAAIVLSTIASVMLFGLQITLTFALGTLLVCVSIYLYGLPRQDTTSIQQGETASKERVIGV", "log2 fold change": -0.008},
      {"target": "TFR2 (UniProt Q9UP52)", "log2 fold change": -0.015},
      {"target": "TERF2IP (UniProt Q9NYB0)", "log2 fold change": -0.003},
      {"target": "SUGP1 (UniProt Q8IWZ8)", "sequence (Q8IWZ8 whole entry, looked up)": "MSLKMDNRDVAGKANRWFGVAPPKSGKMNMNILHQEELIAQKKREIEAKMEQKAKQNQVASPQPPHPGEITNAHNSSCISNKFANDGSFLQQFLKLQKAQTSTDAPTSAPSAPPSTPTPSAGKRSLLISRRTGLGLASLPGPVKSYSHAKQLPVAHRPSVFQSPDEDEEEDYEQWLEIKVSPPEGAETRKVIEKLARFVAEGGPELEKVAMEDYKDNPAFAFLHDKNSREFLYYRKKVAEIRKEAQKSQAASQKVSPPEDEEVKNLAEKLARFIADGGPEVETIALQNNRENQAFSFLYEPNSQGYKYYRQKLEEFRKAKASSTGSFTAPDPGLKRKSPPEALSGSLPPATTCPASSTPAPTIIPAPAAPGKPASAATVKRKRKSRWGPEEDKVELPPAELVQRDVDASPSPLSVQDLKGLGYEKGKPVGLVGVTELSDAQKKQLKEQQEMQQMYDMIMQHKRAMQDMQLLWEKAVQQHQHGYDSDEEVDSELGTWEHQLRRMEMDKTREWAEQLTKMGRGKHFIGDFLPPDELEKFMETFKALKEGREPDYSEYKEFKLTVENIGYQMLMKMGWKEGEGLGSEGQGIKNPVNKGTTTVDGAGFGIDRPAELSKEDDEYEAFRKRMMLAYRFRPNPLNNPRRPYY", "log2 fold change": -0.029},
      {"target": "SURF1 (UniProt Q15526)", "sequence (Q15526 whole entry, looked up)": "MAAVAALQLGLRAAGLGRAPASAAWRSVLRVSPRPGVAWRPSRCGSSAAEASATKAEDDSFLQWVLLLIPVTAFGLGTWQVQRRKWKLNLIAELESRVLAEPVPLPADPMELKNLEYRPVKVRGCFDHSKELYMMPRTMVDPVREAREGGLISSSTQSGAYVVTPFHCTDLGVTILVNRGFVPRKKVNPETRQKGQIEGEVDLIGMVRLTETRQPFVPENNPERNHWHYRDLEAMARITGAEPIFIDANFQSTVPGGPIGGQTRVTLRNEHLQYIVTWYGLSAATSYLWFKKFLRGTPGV", "log2 fold change": -0.026},
      {"target": "STARD7 (UniProt Q9NQZ5)", "sequence (Q9NQZ5 whole entry, looked up)": "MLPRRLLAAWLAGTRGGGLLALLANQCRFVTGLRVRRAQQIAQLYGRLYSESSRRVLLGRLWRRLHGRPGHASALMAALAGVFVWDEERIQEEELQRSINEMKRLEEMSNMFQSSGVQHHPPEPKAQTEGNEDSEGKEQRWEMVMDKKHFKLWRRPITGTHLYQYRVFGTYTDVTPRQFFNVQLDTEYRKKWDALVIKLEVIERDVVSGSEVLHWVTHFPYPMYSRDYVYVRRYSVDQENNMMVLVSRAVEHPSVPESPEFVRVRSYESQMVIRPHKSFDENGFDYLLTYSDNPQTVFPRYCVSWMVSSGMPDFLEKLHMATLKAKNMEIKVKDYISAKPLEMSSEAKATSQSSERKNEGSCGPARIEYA", "log2 fold change": 0.086},
      {"target": "STEAP3 isoform 2 (UniProt Q658P3)", "log2 fold change": -0.019},
      {"target": "ST6GAL1 (UniProt P15907)", "sequence (P15907 whole entry, looked up)": "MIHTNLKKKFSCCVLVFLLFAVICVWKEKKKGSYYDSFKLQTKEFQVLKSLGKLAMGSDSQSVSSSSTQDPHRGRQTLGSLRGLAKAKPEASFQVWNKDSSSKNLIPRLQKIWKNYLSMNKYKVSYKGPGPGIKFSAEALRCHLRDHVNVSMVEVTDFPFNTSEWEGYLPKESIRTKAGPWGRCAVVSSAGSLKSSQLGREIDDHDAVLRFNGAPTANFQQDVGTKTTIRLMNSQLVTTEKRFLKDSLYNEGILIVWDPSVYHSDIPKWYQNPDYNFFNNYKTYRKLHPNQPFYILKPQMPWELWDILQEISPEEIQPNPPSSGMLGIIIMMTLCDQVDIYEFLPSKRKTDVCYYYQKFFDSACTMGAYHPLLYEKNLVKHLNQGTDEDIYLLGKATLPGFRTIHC", "log2 fold change": 0.022},
      {"target": "SPIRE1 (UniProt Q08AE8)", "log2 fold change": -0.119},
      {"target": "SLC27A1 (UniProt Q6PCB7)", "log2 fold change": -0.008},
      {"target": "SPG21 (UniProt Q9NZD8)", "sequence (Q9NZD8 whole entry, looked up)": "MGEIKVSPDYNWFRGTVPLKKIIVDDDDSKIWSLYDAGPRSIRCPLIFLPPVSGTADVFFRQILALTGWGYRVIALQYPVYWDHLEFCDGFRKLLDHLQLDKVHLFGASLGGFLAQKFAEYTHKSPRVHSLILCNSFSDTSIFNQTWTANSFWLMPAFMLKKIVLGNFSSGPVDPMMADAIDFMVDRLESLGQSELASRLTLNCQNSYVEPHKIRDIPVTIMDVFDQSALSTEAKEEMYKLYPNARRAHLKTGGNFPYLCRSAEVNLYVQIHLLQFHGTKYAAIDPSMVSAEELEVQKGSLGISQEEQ", "log2 fold change": 0.021},
      {"target": "SRP72 (UniProt O76094)", "log2 fold change": -0.054},
      {"target": "SLC38A7 (UniProt Q9NVC3)", "log2 fold change": 0.058},
      {"target": "SLK isoform 2 (UniProt Q9H2G2)", "log2 fold change": -0.001},
      {"target": "TIPRL (UniProt O75663)", "sequence (O75663 whole entry, looked up)": "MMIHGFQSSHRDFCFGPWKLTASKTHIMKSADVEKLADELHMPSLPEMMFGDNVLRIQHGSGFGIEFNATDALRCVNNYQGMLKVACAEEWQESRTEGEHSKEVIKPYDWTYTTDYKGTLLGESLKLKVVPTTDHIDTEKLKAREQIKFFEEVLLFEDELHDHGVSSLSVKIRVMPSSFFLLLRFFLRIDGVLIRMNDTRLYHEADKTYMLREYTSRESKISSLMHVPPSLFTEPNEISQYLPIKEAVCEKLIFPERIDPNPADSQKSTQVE", "log2 fold change": 0.009},
      {"target": "STX17 (UniProt P56962)", "sequence (P56962 whole entry, looked up)": "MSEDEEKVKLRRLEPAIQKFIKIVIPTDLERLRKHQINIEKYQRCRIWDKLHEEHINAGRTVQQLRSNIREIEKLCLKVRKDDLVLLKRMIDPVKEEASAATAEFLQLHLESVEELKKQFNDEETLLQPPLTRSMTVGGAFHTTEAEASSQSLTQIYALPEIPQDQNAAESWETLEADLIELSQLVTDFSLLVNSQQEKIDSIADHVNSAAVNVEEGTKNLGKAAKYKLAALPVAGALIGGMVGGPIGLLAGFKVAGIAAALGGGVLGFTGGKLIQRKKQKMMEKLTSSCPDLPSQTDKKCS", "log2 fold change": 0.015},
      {"target": "STIM1 (UniProt Q13586)", "log2 fold change": 0.014}
    ]}
  ]
}
